Drawing on the supplement of paper PMC6555819, this text covers PBM binding z-score for 40 sequences.

For the first assay, the system named is RARa:RXR (NR concentration 270 nM, RXRa partner concentration 90 nM). The assay can be described thus: PBM binding z-score (relative to random genomic background probes); higher = stronger binding; sequences stand for … in GC…GCGATTGACAGCGTAGAATGAAGG
In short, it runs like this: (§1)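 Regression normalization was applied to scanned fluorescence from custom Agilent 4×180K protein-binding microarrays. Before scanning, arrays were incubated 1 h with ligand-free nuclear receptor dimers, and binding was detected with antibodies against each partner (one per run). Binding z-scores use the random background probes as reference.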
The sequence GCGACTAGGGCATCAGCAGGTTACCATAACTTAA registered a PBM binding z-score of 0.482.

In turn, GATACAGTGTCAAGGCCAGAGTACGCGTATTGAT came in with a PBM binding z-score of 0.272.

The sequence GCGACTGGGGCATCAGCAGGTTTCCATAACTTAA registered a PBM binding z-score of -0.096.

Consider CCGACTGGGGCATAAGGTTACCCTAAGCCAGCCC, for which the PBM binding z-score was found to be 1.1.

In the case of AATACAGGGTCATCGTAGGCCAGCGTACGCACAG, the PBM binding z-score was found to be 4.77.

GCGACTGGGGCATCAGCAGATTACCATAACTTAA came in with a PBM binding z-score of -0.267.

For the sequence GGACCGAGGGCAAAGTTGATAGCATCTGTCGACG, the PBM binding z-score worked out at 1.26.

Sequence CGGACTAGGTCATTGACAGGACAGTGAATAGTAA gave a PBM binding z-score of 2.12.

Consider CGTCAAAGTTTAACTAAGGTAACGTAAAGCACGC, for which the PBM binding z-score stood at 1.55.

The sequence ATATGTAGGTTAGCTGGGGTCATACAGACTAGGC had a PBM binding z-score of 5.89.

In the case of GCGGCTAGGTCAACTGATGGTCAGCTAAAGCTCG, the PBM binding z-score came to 2.84.

CAGCCTAGGTCATGGCCAGTATAGGAGGAACGTT displayed a PBM binding z-score of 2.45.

Regarding CCTAGTTGGTCAAGGCCACACACGCTATAGGTAC, the PBM binding z-score was determined as 0.34.

Regarding CCTTACGGGTCAACGTTATAGCACGGGTGGTACG, the PBM binding z-score is 3.99.

Take TCTTGTAGATCAAACAGGTTAAGAAAGCCTGAGT: the PBM binding z-score is 0.849.

The sequence CCTAGTTGGTCAGGAGGTCACACTCCGGATATGA registered a PBM binding z-score of 4.82.

Take TCTAGCAGGCGAGAGGGTCACTCAAGAGGTACGG: the PBM binding z-score was 2.24.

CGAACGAGGGCATGAGTTGATAGCGAATGCCGAT displayed a PBM binding z-score of 0.351.

Sequence TCATATAGGTAAAAGGTGAAAGTAGGTGTGGTAA came in with a PBM binding z-score of 3.45.

Consider ACAGACAGGTGAGTGAAGGTAGCTCAGCTGGACG, for which the PBM binding z-score was -0.193.

Regarding CAAACTAGGTCACAGAGGTCAAAGACCGTGCGTA, the PBM binding z-score worked out at 7.44.

The sequence TGTCAAAGTTCAAAGGTAACGGAAGTATCCACAC registered a PBM binding z-score of 6.93.

With CATTACGGGTCACGAGGTTATAGCACGACGAGCG, the PBM binding z-score amounted to 6.52.

On to ATCTCTAGGTAAAGTTCAGTTAAAGATCGATAGA, for which the PBM binding z-score is 1.81.

Turning to CCTACGGGGCCATTCAGAGGTCATTGATCATATG, the PBM binding z-score worked out at 5.76.

In turn, AGAATGAGGTTAATATCAGGGAAACAGAATACAT gave a PBM binding z-score of 1.74.

In turn, CCGACTGGGCCAAGGTCATTGATCAGTCAAAGCA returned a PBM binding z-score of 3.76.

The sequence CCTCAGAGGACAGAAGGTCAGAGCTGTCCGCTTT had a PBM binding z-score of 2.01.

Consider CGAACTAGGTCATCCAGGAAAGTGAATACATTGA, for which the PBM binding z-score stood at 2.49.

As for ACTATTAGTTGAGACGAGTGCAACCGATAGGTTG, the PBM binding z-score turned out to be 0.0877.

GCTTACGGGTCAAAGGTTATAGCGTGAATAGAAT: the PBM binding z-score amounted to 7.96.

As to ACTATTAGTTGACTTAGGGCAACCGGTACGACGC, the PBM binding z-score worked out at 0.898.

AGATTGAGGTTATACGTAGATCAGGGAAGAAAGT gave a PBM binding z-score of 1.7.

Consider CCTACTAGGTCAATGGTCAGCTAAAGCAGCTCGC, for which the PBM binding z-score was found to be 1.95.

The sequence ATCTGTAGGTAACAAGTTCAGTGAAAGAGAGGAC had a PBM binding z-score of 1.16.

In turn, CAAACTAGGTCAACAGGTCAAAGTCCGCTTCCCG came in with a PBM binding z-score of 5.98.

In turn, TCTCGGAGGACACGAAAGGTTAGAGCTCGACATC came in with a PBM binding z-score of 1.52.

With GCTTGTATATCAAGGTTAAGAAAGACTAAGCTAA, the PBM binding z-score is 0.967.

For TCCGCTAGGTCAACGATGGTCAGCTAATCTGCTA, the PBM binding z-score came to 1.69.

For the sequence CCTATGAGTTGACCATAAGGGCAACCGAAGCTCG, the PBM binding z-score came out at 1.51.

Another assay concerns RARa homodimer (NR concentration 270 nM). The assay is described as above. In outline: as §1
Consider GCGACTAGGGCATCAGCAGGTTACCATAACTTAA, for which the PBM binding z-score was -0.519.

GATACAGTGTCAAGGCCAGAGTACGCGTATTGAT yielded a PBM binding z-score of -0.156.

Consider GCGACTGGGGCATCAGCAGGTTTCCATAACTTAA, for which the PBM binding z-score was -0.582.

CCGACTGGGGCATAAGGTTACCCTAAGCCAGCCC had a PBM binding z-score of -0.511.

In turn, AATACAGGGTCATCGTAGGCCAGCGTACGCACAG gave a PBM binding z-score of 0.478.

GCGACTGGGGCATCAGCAGATTACCATAACTTAA showed a PBM binding z-score of 0.336.

The sequence GGACCGAGGGCAAAGTTGATAGCATCTGTCGACG returned a PBM binding z-score of -0.439.

Sequence CGGACTAGGTCATTGACAGGACAGTGAATAGTAA came in with a PBM binding z-score of 0.305.

For CGTCAAAGTTTAACTAAGGTAACGTAAAGCACGC, the PBM binding z-score came to 0.858.

Regarding ATATGTAGGTTAGCTGGGGTCATACAGACTAGGC, the PBM binding z-score was 1.68.

Consider GCGGCTAGGTCAACTGATGGTCAGCTAAAGCTCG, for which the PBM binding z-score is -0.107.

In the case of CAGCCTAGGTCATGGCCAGTATAGGAGGAACGTT, the PBM binding z-score came out at 0.132.

The sequence CCTAGTTGGTCAAGGCCACACACGCTATAGGTAC registered a PBM binding z-score of 0.796.

CCTTACGGGTCAACGTTATAGCACGGGTGGTACG showed a PBM binding z-score of 0.25.

TCTTGTAGATCAAACAGGTTAAGAAAGCCTGAGT returned a PBM binding z-score of 0.0835.

CCTAGTTGGTCAGGAGGTCACACTCCGGATATGA returned a PBM binding z-score of 1.53.

In turn, TCTAGCAGGCGAGAGGGTCACTCAAGAGGTACGG showed a PBM binding z-score of -0.11.

On to CGAACGAGGGCATGAGTTGATAGCGAATGCCGAT, for which the PBM binding z-score is -0.349.

The sequence TCATATAGGTAAAAGGTGAAAGTAGGTGTGGTAA registered a PBM binding z-score of 2.24.

For ACAGACAGGTGAGTGAAGGTAGCTCAGCTGGACG, the PBM binding z-score is -0.484.

For the sequence CAAACTAGGTCACAGAGGTCAAAGACCGTGCGTA, the PBM binding z-score was 2.59.

Regarding TGTCAAAGTTCAAAGGTAACGGAAGTATCCACAC, the PBM binding z-score is 1.65.

As for CATTACGGGTCACGAGGTTATAGCACGACGAGCG, the PBM binding z-score turned out to be 1.04.

The sequence ATCTCTAGGTAAAGTTCAGTTAAAGATCGATAGA displayed a PBM binding z-score of 1.83.

In turn, CCTACGGGGCCATTCAGAGGTCATTGATCATATG displayed a PBM binding z-score of 0.566.

For AGAATGAGGTTAATATCAGGGAAACAGAATACAT, the PBM binding z-score worked out at 1.04.

CCGACTGGGCCAAGGTCATTGATCAGTCAAAGCA had a PBM binding z-score of 0.257.

Turning to CCTCAGAGGACAGAAGGTCAGAGCTGTCCGCTTT, the PBM binding z-score stood at 0.177.

In the case of CGAACTAGGTCATCCAGGAAAGTGAATACATTGA, the PBM binding z-score stood at 0.697.

For the sequence ACTATTAGTTGAGACGAGTGCAACCGATAGGTTG, the PBM binding z-score is -0.0239.

GCTTACGGGTCAAAGGTTATAGCGTGAATAGAAT: the PBM binding z-score turned out to be 0.595.

Consider ACTATTAGTTGACTTAGGGCAACCGGTACGACGC, for which the PBM binding z-score was determined as 0.577.

In turn, AGATTGAGGTTATACGTAGATCAGGGAAGAAAGT gave a PBM binding z-score of 0.422.

As to CCTACTAGGTCAATGGTCAGCTAAAGCAGCTCGC, the PBM binding z-score came to 0.521.

Take ATCTGTAGGTAACAAGTTCAGTGAAAGAGAGGAC: the PBM binding z-score was found to be 0.818.

In the case of CAAACTAGGTCAACAGGTCAAAGTCCGCTTCCCG, the PBM binding z-score is 3.05.

The sequence TCTCGGAGGACACGAAAGGTTAGAGCTCGACATC displayed a PBM binding z-score of 0.215.

Sequence GCTTGTATATCAAGGTTAAGAAAGACTAAGCTAA returned a PBM binding z-score of 0.663.

In turn, TCCGCTAGGTCAACGATGGTCAGCTAATCTGCTA registered a PBM binding z-score of -0.297.

In turn, CCTATGAGTTGACCATAAGGGCAACCGAAGCTCG displayed a PBM binding z-score of 0.579.
